TTR transcr act – TTR transcription activation, primary screen. SH-SY5Y TTR promoter Gaussia luciferase, luminescence; 100% = recombinant luciferase protein wells. actives 1.3% (n = 92,000). activation, % at 16.7 µM. AID 1117267;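 active = activation above the mean of all tested compounds plus 3 SD, cut at about 9.5% in these data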;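 also: cells exposed to compounds for one day before reading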
TTR inh HuH7 – HuH7 TTR transcription inhibition, counter-screen | shares compounds with TTR transcr act | HuH7 TTR promoter-Gaussia luciferase reporter, luminescence | inhibition, % at 16.7 µM | actives 4% (n = 1,100) | AID 1117279;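 active = average inhibition above the solvent-only control wells' mean plus 3 SD, cut at about 15% in these data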;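 also: inhibitors lower well luminescence so higher value means more inhibition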
TTR up confirm – human TTR transcription activation, confirmation; 1,100 tested, under 10 active; activation, % at 16.7 µM; SHSY5Y TTR promoter Gaussia luciferase, luminescence; 100% = purified Lucia enzyme wells, no cells; shares compounds with TTR transcr act;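 active = mean activation above a set limit taken from the earlier primary screen, cut at about 11% in these data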
Each line names hits and unclear results; the compound was inactive in the other large screens (follow-up assays come after a bar, where shown). This excerpt belongs to a sample that is enriched for hits.

O=C(NC1CCCCN(Cc2ccc(Cl)cc2)C1=O)c1ccc(F)cc1 (stereo not given)	none
COc1ccccc1N(CC(=O)NCC1CCCO1)C(=O)CNS(=O)(=O)c1ccc(Cl)cc1 (stereo not given)	none
Cc1cc(=O)oc2cc(OCCSCCN3CCCCC3)ccc12	TTR transcr act 20.8 | TTR inh HuH7 inactive | TTR up confirm inactive
CN(CC(=O)Nc1ccc(S(N)(=O)=O)cc1)C1CCCCC1	none
Cc1ccc(S(=O)(=O)N2CC3(COC(C)(C)OC3)C[C@H]2CON2C(C)(C)CCCC2(C)C)cc1	none
CCCn1c(=N)n(CC(=O)c2cccs2)c2ccccc21	none
CCCCSc1cc(=O)n(-c2ccccc2)nc1C(=O)OCC	TTR transcr act 10 | TTR inh HuH7 inactive | TTR up confirm inactive
O=C1c2cccn2CC2Cc3ccccc3N12 (stereo not given)	none
CC(O)C(=O)N/N=C/c1cccc2ccccc12 (stereo not given)	none
Cc1ccc(C(=O)Nc2nnc(-c3ccco3)o2)cc1	none
FC(F)(F)c1ccccc1Cn1ccc2ccc(-c3ccc4ccn(Cc5ccccc5C(F)(F)F)c4c3)cc21	TTR transcr act 18 | TTR inh HuH7 inactive | TTR up confirm inactive
O=C(NCc1ccccc1Cl)NC(=O)c1ccccc1	none
COC(=O)[C@]12C[C@H](CC(=O)N3CCCC3)C(=O)N(Cc3ccc(Cl)cc3Cl)C1=C[C@H](C1CCCC1)O[C@@H]2C	none
Cc1cc(Br)c(NC(=O)CCNC(=O)OCc2ccccc2)cc1C	none
Cc1cc(C)c(NC(=O)COC(=O)C23CC4CC(CC(O)(C4)C2)C3)c(Cl)c1	none
Fc1cccc(F)c1-c1nc2c(s1)CCc1onc(-c3ccc(Br)cc3)c1-2	none
CCOC(=O)C1=C(c2ccccc2)NC(=O)NC1c1ccc(N(C)C)cc1 (stereo not given)	TTR transcr act 14.0 | TTR inh HuH7 inactive | TTR up confirm inactive
Nc1nonc1C(=O)NCCNc1ccc([N+](=O)[O-])cc1	none
O=C(CN(C(=O)CNS(=O)(=O)c1ccc(F)cc1)c1cccc(F)c1)NCC1CCCO1 (stereo not given)	none
CCCCN(C(=O)c1cccc(S(=O)(=O)N2CCN(Cc3ccccc3)CC2)c1)c1ccccc1	TTR transcr act 27 | TTR inh HuH7 inactive | TTR up confirm inactive
CCN1CCCCC(NC(=O)Cc2ccccc2)C1=O (stereo not given)	none
CC(C)(C)OC(=O)N1CCC(N[C@@H](Cc2c[nH]c3ccccc23)C(=O)NCCc2c[nH]c3ccccc23)(C(=O)NC2CCCCC2)CC1	none
O=C(COc1ccccc1)N1CCN(c2ccccc2)CC1	none
O=C(Nc1ccc(F)cc1)OCc1cn(Cc2ccc(F)cc2F)nn1	none
CC(C)CN1CCNC(=O)C1CC(=O)NCCc1cnn(-c2ccccc2)c1 (stereo not given)	TTR transcr act 13.1 | TTR inh HuH7 inactive | TTR up confirm inactive
COC(=O)c1ccc(Cn2ccc3ccc(-c4ccc5ccn(C(=O)c6ccccc6C)c5c4)cc32)cc1	none
COC(=O)[C@]12C[C@H](CC(=O)NCc3cccc4ccccc34)C(=O)N(Cc3cccc4ccccc34)C1=C[C@H](C1CCCC1)O[C@@H]2C	none
CC(=O)c1cc(-c2ccc(Cl)c(Cl)c2)c(=O)n2c1CCC2	none
COc1ccc(Cn2ccc3ccc(-c4ccc5ccn(C(=O)C6CCC6)c5c4)cc32)cc1	none
CCOc1ccccc1NC(=O)CNC(=O)Cc1ccccc1	none
COc1ccc2[nH]c3c(c2c1)CCN[C@]31C(=O)N(C)c2ccccc21	none
CC(C)C[C@@H](COc1ccccc1)N1CCN(C)CCC1=O	none
C=CCN1C/C(=C/c2ccccc2)N2C(=O)CC(c3ccccc3)N=C12 (stereo not given)	TTR transcr act 11 | TTR inh HuH7 inactive | TTR up confirm inactive
CCCCCCNC(=O)c1c(N)[nH]c(C(=O)c2ccccc2)c1-c1ccc(O)cc1	none
O=C(CN1C2=NCCCN2c2ccccc21)c1cccs1	none
Cn1c(=O)cc(OCCCC(=O)Nc2cc(-c3cn[nH]c3)ccn2)c2ccccc21	none
COc1ccccc1C1=NOC(Cn2c(=O)c3c(ncn3C)n(C)c2=O)C1 (stereo not given)	TTR transcr act 16.4 | TTR inh HuH7 inactive | TTR up confirm inactive
CCN(C(=O)CSc1ccc2ccccc2c1)C1CCS(=O)(=O)C1 (stereo not given)	none
CCCCOCCCNC(=O)C[C@H]1C[C@@]2(C(=O)OC)C(=C[C@H](C(C)(C)C)O[C@@H]2C)N(Cc2ccc(Cl)cc2Cl)C1=O	none
O=C(OCc1cn(Cc2ccc(C(F)(F)F)cc2)nn1)N1CCOCC1	none
C[C@@H]1CN([C@@H](C)CO)C(=O)CCCn2cc(nn2)CO[C@H]1CN(C)C(=O)c1ccc(N2CCN(C)CC2)cc1	none
C[C@H]1[C@@H](OC(=O)Nc2ccc(C#N)cc2)CC[C@@]23CCCN2C(=O)CCC[C@@H]13	none
CCOC(=O)CSc1nc(C)[nH]c1[N+](=O)[O-]	TTR transcr act 10.4 | TTR inh HuH7 inactive | TTR up confirm inactive
Cc1ccccc1C(=O)NC1CCCCN(Cc2ccc(Cl)cc2)C1=O (stereo not given)	none
O=C(Nc1ccc(Cl)cc1Cl)c1cccc(N2C(=O)C=CC2=O)c1	none
COc1cc(C(=O)NC(=S)Nc2ccc3ccccc3c2)cc(OC)c1OC	none
COC(=O)CSC1=C(C#N)C(c2ccccc2F)CC(=O)N1 (stereo not given)	none
O=S(=O)(N/N=C/c1ccc(OC2CSC2)cc1)c1ccccc1	TTR transcr act 12 | TTR inh HuH7 inactive | TTR up confirm inactive
C[C@H]1[C@@H](NC(=O)c2ccc(C(C)(C)C)cc2)CC[C@@]23CCCN2C(=O)CCC[C@@H]13	none
NC(=O)c1nsc(C(=O)N(CC(=O)NC2CCCCC2)c2cccc(F)c2)c1N	none
COc1cc(C(=O)N2C[C@@H]3CCC[C@H]2C3)ccc1OC1CCN(C(C)=O)CC1	TTR transcr act 16 | TTR inh HuH7 inactive | TTR up confirm inactive
COc1ccc(C(=O)N2CCN(C)C(C)C2)cc1OC1CCN(C(C)=O)CC1 (stereo not given)	none
COc1ccc(CNC(=O)C2CCCN2S(=O)(=O)c2ccc(Cl)cc2)cc1 (stereo not given)	TTR transcr act 12.6 | TTR inh HuH7 inactive | TTR up confirm inactive
COc1ccc(CNC2CCC23CCC(C)CC3)cc1OC (stereo not given)	none
Cc1ccc(CN(C)C(=O)c2cccc(S(=O)(=O)N3CCN(Cc4ccccc4)CC3)c2)o1	none
Cc1cccc(CSc2nc3c(cc2C#N)CCC3)c1	none
Cc1ccccc1Nc1cccc2nonc12	TTR transcr act 18.2 | TTR inh HuH7 inactive | TTR up confirm inactive
COc1ccc(OC)c(CN2C(=O)CN(S(C)(=O)=O)CC2(C)c2nnnn2C2CCCC2)c1 (stereo not given)	none
O=C(OCC#CCSc1nnc(-c2cccc3ccccc23)o1)c1cccc(C(F)(F)F)c1	none
O=C1[C@H]2[C@@H](c3ccc(F)cc3)N3C(=O)N(c4cccc(Br)c4)C(=O)[C@@]3(Cc3ccccc3)[C@H]2C(=O)N1C1CCCCC1	none
COC(=O)[C@]12C[C@H](CC(=O)N3CCCCC3)C(=O)N(CCc3ccc(OC)c(OC)c3)C1=C[C@H](C(C)C)O[C@@H]2C1CC1	none
CCOC(=O)c1nn(-c2ccccc2)c(=O)cc1SC(C)C	none
c1nc(NCC2CCCOC2)c2cc(-c3ccc4c(c3)OCO4)ccc2n1 (stereo not given)	none
COc1ccc(Cn2ccc3ccc(-c4ccc5ccn(Cc6ccc(F)cc6)c5c4)cc32)cc1	none
CCOC(=O)[C@@]12CCCC3=C1N(CCC3)C(=O)[C@H]2CC(=O)NCc1cccc(C(F)(F)F)c1	none
